The values below come from PubChem BioAssay (NCI).

This is part of a sample that, as a whole, favours compounds with a hit. Of some 83,000 tested, about 20% had one in any assay.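 The test compound was applied at a single concentration to cells in 96-well plates for 48 hours, and percent growth was recorded.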 Activity calls are given as the source filed them. Rule for the calls: active = growth percent below 10; inactive = the rest.

For the assay, the system named is 786-0 renal. Nature of the assay: NCI-60 one-dose screen, 48 h (100 = growth as untreated, 0 = no growth, -100 = all killed). As to conditions: 10 µM unless noted.
As to `COc1ccc(-c2cn(-c3ccccc3)c(-c3ccccc3)n2)cc1OC`, the growth is 83.7% (inactive).
Take `O=c1ccn(C2OC(CO)C(O)C2F)c(=O)[nH]1` (configuration not stated): the growth is 99.2% (inactive).
Under `c1ccc(N2CCN(c3nncc4ccccc34)CC2)nc1` stands 104% (inactive).
Regarding `CCOc1ccccc1C(=O)OCC(=O)Nc1cccc(S(=O)(=O)N(C)C)c1`, the growth was 109% (inactive).
The result for `O=[N+]([O-])c1ccc(N/N=C\c2ccccc2[N+](=O)[O-])nc1` reads 104% (inactive).
As for `O[C@@H]1Cc2ccc3ccccc3c2N[C@H](c2ccoc2)C1`, the growth is 108% (inactive).
For the compound `CCOC(=O)/C=C(/C)Sc1cc(O)c2ccccc2c1O`, the growth was 159% (inactive).
Under `CCc1ccc(CCN2C(=O)c3ccccc3C2=O)nc1` stands 106% (inactive); under `O=C1C(=O)c2ccc(Br)cc2-c2cc(Br)ccc21`, 50.9% (inactive); under `COc1cc(/C=C/C(=O)N2CCN(C(=O)/C=C/c3ccccc3)CC2)cc(OC)c1OC`, 101% (inactive).
With `Cc1nn(-c2ccc(Cl)cc2)c2nc3c(nc12)C(=O)c1ccccc1-3`, the growth is 56.8% (inactive).
Under `COc1cc(C2NC(c3ccc(Cl)cc3)C(C)/C(=N/NC(N)=S)C2C)cc(OC)c1OC` (configuration not stated) stands 91.1% (inactive); under `COC(=O)c1ccc2c(c1)nc(-c1ccc(O)c(OC)c1)n2-c1cc(C(C)(C)C)[nH]n1`, 97.7% (inactive).
Regarding `COC(=O)[C@]1(C(C)C)N[C@H](c2cn(-c3ccccc3)nc2-c2ccccc2)[C@@H]2C(=O)N(c3ccc(Cl)cc3)C(=O)[C@@H]21`, the growth was 81.9% (inactive).
As for `C[n+]1c2ccccc2c(NC2CCNCC2)c2[nH]c3ccccc3c21`, the growth is 58% (inactive).
Turning to `COc1cc2c(cc1OCCCCCn1c(-c3ccc(OCc4ccccc4)cc3)nc3cc(N4CCOCC4)ccc31)N=C[C@@H]1CCCN1C2=O`, the growth is -22.5% (active).
As for `CSc1nnc(C2=CC(=O)c3ccccc3C2=O)n1-c1ccccc1`, the growth was 95.2% (inactive).
Regarding `COc1cccc2c1O/C(=C\c1c([N+](=O)[O-])ncn1C)C2=O`, the growth was 96.1% (inactive).
Under `CCC1=C(c2ccc(OC)cc2)C(C)(C)Oc2c1ccc(O)c2CN1CCCC1` stands 34.2% (inactive).
The result for `CCCCn1c(Cc2ccc(Cl)cc2)nc2cc(OC)c(OC)cc2c1=O` reads 84.4% (inactive); that for `ClC1C2CC(c3ccccc32)C1Cl` (configuration not stated), 103% (inactive).
On to `CC(c1ccccn1)C(C)(O)C(C)c1ccccn1` (configuration not stated), for which the growth is 107% (inactive).
Under `O=C(Nc1ccccc1Cl)c1cnc2ccc(C3CCNCC3)cn12` stands 52.8% (inactive); under `O=C(OCCBr)c1ccc(Cl)c([N+](=O)[O-])c1`, 102% (inactive).
With `CO[C@H]1/C=C/O[C@@]2(C)Oc3c(C)c(O)c4c(O)c(c(/C=N/N5CCN(C)CC5)c(O)c4c3C2=O)NC(=O)/C(C)=C\C=C\C(C)[C@H](O)[C@@H](C)[C@@H](O)[C@@H](C)[C@@H](OC(C)=O)[C@@H]1C` (some centres not stated), the growth was 96.6% (inactive).
As for `CC(=O)c1nc2ccccc2n1CCn1cc(CC(N)C(=O)O)c2ccccc21` (configuration not stated), the growth is 115% (inactive).
The result for `CCCCCCOc1ccc(/C=N/NC(N)=S)cc1` reads 9.39% (active); that for `Cc1ccccc1NC(=O)c1cc2ccccc2cc1O`, 54.9% (inactive); that for `CC[C@]1(O)CC2CN(CCc3c([nH]c4ccccc34)[C@@](C(=O)OC)(c3cc4c(cc3OC)N(C)[C@H]3[C@@](O)(C(=O)OC)[C@H](OC(C)=O)[C@]5(CC)C=CCN6CC[C@]43[C@@H]65)C2)C1` (some centres not stated), 13.8% (inactive).
The result for `CN(C)c1ccc(/C=C(\C#N)c2nc3ccccc3c(=O)[nH]2)cc1` reads 91.9% (inactive).
Under `CC(=O)c1cc(C(=O)c2ccc3c(c2)Sc2ccccc2N3)c2c(C)cc(C)cn12` stands 4% (active).
In the case of `CCn1c2ccccc2c2ccc(C(C)=O)cc21`, the growth was 102% (inactive).
Under `Clc1ncn[nH]1` stands 103% (inactive); under `Cc1cc(N2CCOCC2)nc(N2CCOCC2)n1`, 92.7% (inactive); under `Oc1ccc(Cc2ccc(O)c(C3CC(c4ccc(Cl)cc4)=NN3)c2)cc1C1CC(c2ccc(Cl)cc2)=NN1` (configuration not stated), 18.2% (inactive).
The result for `c1cncc(CNc2ccccc2-c2nnc(Nc3ccc4c(c3)OCO4)o2)c1` reads 37% (inactive); that for `COc1cc2c(C#N)n3c(c2cc1OC)C(=O)C(c1ccccc1)Oc1ccccc1-3` (configuration not stated), 48.5% (inactive).
